ALDH1A1 inh – qHTS Assay for Inhibitors of Aldehyde Dehydrogenase 1 (ALDH1A1) | 220,000 tested, 7.3% active | Potency, µM (doses to about 75.3 µM), usual class: inhibitors | AID 1030, 2008 | Aldehyde dehydrogenase 1A1 (Homo sapiens), P00352 | Purified ALDH1A1, NADH fluorescence, propionaldehyde substrate; active = well fitted inhibition curve with a large enough effect, not every such curve was filed as active; inconclusive = small, poorly fitted or top-dose-only effect, or another doubt; inactive = no such curve, though single readings can be large or run the other way
Target sequence (P00352 whole entry, looked up): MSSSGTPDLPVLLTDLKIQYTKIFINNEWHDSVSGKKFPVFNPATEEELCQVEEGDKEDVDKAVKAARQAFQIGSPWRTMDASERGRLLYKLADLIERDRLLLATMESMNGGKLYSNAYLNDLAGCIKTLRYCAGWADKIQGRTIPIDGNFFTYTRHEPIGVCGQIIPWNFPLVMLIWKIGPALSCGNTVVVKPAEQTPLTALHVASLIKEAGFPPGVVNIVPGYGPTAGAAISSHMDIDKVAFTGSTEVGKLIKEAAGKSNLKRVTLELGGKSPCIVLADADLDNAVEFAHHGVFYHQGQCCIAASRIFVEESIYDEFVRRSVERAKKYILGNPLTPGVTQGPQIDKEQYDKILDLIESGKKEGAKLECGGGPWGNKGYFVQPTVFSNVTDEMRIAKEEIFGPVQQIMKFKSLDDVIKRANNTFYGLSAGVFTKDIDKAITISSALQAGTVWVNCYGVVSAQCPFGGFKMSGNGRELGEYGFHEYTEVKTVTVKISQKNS
HPGD inh – qHTS Assay for Inhibitors of HPGD (15-Hydroxyprostaglandin Dehydrogenase) | purified HPGD, NADH fluorescence kinetic, PGE2 substrate | Potency, µM, actives largely listed as inhibitors | 150,000 tested, 4.3% active; active = well fitted inhibition curve with a large enough effect, not every such curve was filed as active; inconclusive = small, poorly fitted or top-dose-only effect, or another doubt; inactive = no such curve, though single readings can be large or run the other way
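20 nM HPGD preincubated 15 min at room temperature with compound in 50 mM Tris-HCl pH 8, 0.01% Tween 20. Started with 1 mM NAD+ and 30 uM prostaglandin E2; NADH fluorescence (360/450 nm) read 5 times over 30-s intervals, last minus first.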
HTT aggregate – qHTS Multiplex Assay to Identify Dual Action Probes in a Cell Model of Huntington: Aggregate Formation (GFP); Potency, µM (top dose mostly 46.1 µM), usual class: inhibitors; 220,000 tested, 1.1% active; PC12 HttQ103-GFP aggregates, Acumen cytometry, 40 h; also: nearly all actives have a fitted effect of over 60% in size
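Using laser scanning cytometry, GFP-positive aggregates were counted after lysis of PC12 cells induced with 100 nM tebufenozide to express HTT exon 1 Q103–GFP. Compounds were tested in titration.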
IMPase Li inh – qHTS Assay for Identifying the Cell-Membrane Permeable IMPase Inhibitors: Potentiation with Lithium; CHO-M1 cells, IP1 TR-FRET (IP-One), carbachol + lithium; Potency, µM (doses to about 59.4 µM), usual class: inhibitors; 210,000 tested, 0.35% active; AID 1457, 2008;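 also: IP1 builds up when IMPase is blocked and the TR-FRET signal falls; nearly all actives have a fitted effect of over 50% in size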
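IP1 accumulation measured by competitive TR-FRET in lysed CHO-M1 cells after 30 min compound exposure at 37C, with a small lithium addition to potentiate weak responses. Hill-equation AC50 from ratio and donor-channel data.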
HTT ATP protect – qHTS Multiplex Assay to Identify Dual Action Probes in a Cell Model of Huntington: Cytoprotection (ATP) | PC12 HTT-Q103 induced, cytoprotection, ATP luminescence, 40 h | Potency, µM (titrated, usually from 56.4 µM), actives largely listed as activators | 230,000 tested, 0.14% active | AID 1471, 2008; also: nearly all actives have a fitted effect of over 45% in size
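ATP quantification (ATPlite) reports survival of PC12 cells in which tebufenozide, 100 nM final, switches on Htt exon 1 with 103 glutamines linked to GFP; compounds are titrated.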
IMPase cell inh – qHTS Assay for Identifying the Cell-Membrane Permeable IMPase Inhibitors; CHO-M1 cells, IP1 accumulation, HTRF TR-FRET ratio; Inositol monophosphatase 1 (Rattus norvegicus), P97697; AID 901, 2007; inhibition (IP1 accumulation), % at 46.1 µM; 120,000 tested, under 10 active; active = well fitted curve in the direction sought with a large enough effect in the signal ratio, not every such curve was filed as active; inconclusive = small, poorly fitted or top-dose-only effect, or a change in a side signal; inactive = no such curve, though single readings can be large or run the other way; the % refers to the signal ratio;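 also: cells stimulated with carbachol in lithium chloride buffer; higher means more IMPase inhibition seen as more IP1 and lower FRET ratio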
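Carbachol-driven Gq signalling in CHO-M1 cells (2000/well) generates IP1. Compounds that block IMPase raise IP1 and so reduce the FRET signal from Eu-anti-IP1 and d2-IP1 after a 10 min room-temperature lysis.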
Hits are given with their value; 0 = inactive; ? = inconclusive; - = no result shown; [ ] = dose if it differs, or a comment. Rows were chosen to be rich in hits. Some 9.4% of all compounds tested hit in one or more screens of this group. Unless noted, calls follow the shape of the dose curve; as a rule, active = well fitted curve in the direction sought with a large enough effect; inconclusive = small, poorly fitted or top-dose-only effect, or another doubt; inactive = no such curve, though single readings can be large; an effect the other way counts as inactive or inconclusive.

SMILES	ALDH1A1 inh	HPGD inh	HTT aggregate	IMPase Li inh	HTT ATP protect	IMPase cell inh
COC(=O)C(C(C)=O)C1c2ccccc2C=C(C)N1C(=O)OC (stereo not drawn)	0[13.5 µM]	0	-	0	?	-
COc1ccc(CNC(=O)C(c2cccs2)N(C(=O)c2csnn2)C2CC2)cc1 (stereo not drawn)	0	0	0	0	25.1µM	0
COc1ccc2c(c1)O[C@H](c1ccc3c(c1)OCO3)[C@@H](OC(=O)NCCc1ccc(OC)c(OC)c1)C2=O	0	0	-	0	0	-
O=c1c(Cl)c(NCC2CCCO2)cnn1C12CC3CC(CC(C3)C1)C2 (stereo not drawn)	17.8µM	-	0	0	0	-
CCc1ccc2c(c1)C(NC(C)=O)C(=O)N2CC (stereo not drawn)	22µM	0	0	0	0[10 µM]	0
Cc1cc(C=O)c(C)n1-c1ccc(Oc2ccc([N+](=O)[O-])cn2)cc1	10µM	0	22.4µM	0	-	-
O=C(CSc1ncnc2c1oc1ccccc12)N1CCCc2ccccc21	?	0	?	0	0[10 µM]	0
O=C(O)[C@H]1CC=CC[C@@H]1C(=O)Nc1cccc(O)c1	0[13.5 µM]	0	-	0	0[10 µM]	-
CN(C)S(=O)(=O)c1ccc(S(=O)(=O)N(CC(=O)Nc2ccccc2)Cc2ccco2)cc1	0	0	0	0	0	0
O=C(NCCc1c[nH]c2ccccc12)C1CCC(Cn2c(=S)[nH]c3ccccc3c2=O)CC1 (stereo not drawn)	0	0	?	0	0[10 µM]	0
O=C(O)NCC1CCCCC1 (tested in a mixture with another compound)	0[13.5 µM]	0	-	0	0[10 µM]	-
Fc1ccc(C2NC(=S)NC3=C2N2CCC3CC2)cc1 (stereo not drawn)	14.1µM	0	0	0	0	0
CCn1cc(C(=O)NCc2ccccn2)c(=O)c2cc(S(=O)(=O)N3CCCCC3)ccc21	11µM	?	0	0	0[10 µM]	0
Cc1ccc2c(c1)-c1c(ssc1=S)C(C)(C)N2C(=O)c1ccco1	10µM	8.9µM	0	0	0[10 µM]	0
CCc1ccc(C(=O)NC(=S)Nc2ccc3c(c2)OCCO3)cc1	17.8µM	0	0	0	0[10 µM]	0
O=C1NC(=S)S/C1=C\c1ccc(SCc2ccccc2)o1	?	18µM	?	0	0[10 µM]	-
O=C(CSc1ccccn1)NC1CCCC1	?	-	0	0	0	-
COc1cccc(-c2noc(N)c2C#N)c1	0	?	11.2µM	0	0	0
Cc1ccc2oc(=O)n(CCCOc3ccc(Cl)cc3)c2c1	-	-	-	-	-	0
CN1CCN(C(=O)c2c(NC(=O)c3ccco3)sc3c2CCC(C(C)(C)C)C3)CC1 (stereo not drawn)	13µM	0	?	?	0	?
CCSc1nnc(NC(=O)c2c(-c3ccccc3Cl)noc2C)s1	11µM	0	0	0	0	0
O=C(O)c1cc2ccccc2c(S(=O)(=O)O)c1O	0[13.5 µM]	0	-	0	0[10 µM]	-
CCOC(=O)C1(CCc2ccccc2)CCN(C(=O)c2ccoc2)CC1	25.1µM	-	0[9.22 µM]	0	0[10 µM]	-
CCC(c1nnnn1C1CCCC1)N1CCN(c2ccccc2F)CC1 (stereo not drawn)	?	0	0	0	0	0
Cc1cc(/C=N/n2cnnc2)c(C)n1-c1cc(Cl)ccc1Cl	22.4µM	0	0	0	0	0
CC(C(=O)NCCC1=CCCCC1)N1C(=O)c2ccccc2C1=O (stereo not drawn)	0	0	5.6µM	0	0[10 µM]	0

Source: PubChem (National Center for Advancing Translational Sciences (NCATS))
